# Assay outcomes deposited in PubChem BioAssay by National Center for Advancing Translational Sciences (NCATS).
# p53ts 39C tox: qHTS Screen for Compounds that Selectively Target Cancer Cells with p53 Mutations: Cytotoxicity of p53ts Cells at the Nonpermissive Temperature; Potency, µM (titrated, usually from 46.1 µM), for inactives: at the highest dose activity change, negative = cell killing, usual class: cytotoxic; H1299-p53A138V viability at 39C, ATP luminescence, 24 h; hit rate 1.5% among 130,000; further: nearly all actives have a fitted effect of over 55% in size
# p53ts 32C tox: qHTS Screen for Compounds that Selectively Target Cancer Cells with p53 Mutations: Cytotoxicity of p53ts Cells at the Permissive Temperature; H1299-p53A138V at 32C, ATP luminescence viability, 24 h; Potency, µM (highest dose often 46.1 µM), inactives show at the top dose activity change, negative = cytotoxicity, actives largely listed as cytotoxic; hit rate 0.93% among 130,000; AID 924, 2007;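 further: 0% = DMSO and -100% = full killing by reference compound; nearly all actives have a fitted effect of over 55% in size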
#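 H1299-p53 A138V cells (temperature-sensitive p53) exposed 24 h to up to 46 uM compound at 32C, where p53 is wild-type in conformation. Viability read as ATP luminescence and normalised to DMSO and 100 uM tamoxifen. AC50 fitted with the Hill equation.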
# FLuc inh: qHTS Assay for Inhibitors of Firefly Luciferase; Potency, µM (series often up to 57.1 µM), for inactives: at the top dose activity change, negative = inhibition, hits mostly inhibitors; purified firefly luciferase, luminescence, 8 min; hit rate 2.2% among 72,000; further: nearly all actives have a fitted effect of over 40% in size
# Target sequence (P08659 whole entry, looked up): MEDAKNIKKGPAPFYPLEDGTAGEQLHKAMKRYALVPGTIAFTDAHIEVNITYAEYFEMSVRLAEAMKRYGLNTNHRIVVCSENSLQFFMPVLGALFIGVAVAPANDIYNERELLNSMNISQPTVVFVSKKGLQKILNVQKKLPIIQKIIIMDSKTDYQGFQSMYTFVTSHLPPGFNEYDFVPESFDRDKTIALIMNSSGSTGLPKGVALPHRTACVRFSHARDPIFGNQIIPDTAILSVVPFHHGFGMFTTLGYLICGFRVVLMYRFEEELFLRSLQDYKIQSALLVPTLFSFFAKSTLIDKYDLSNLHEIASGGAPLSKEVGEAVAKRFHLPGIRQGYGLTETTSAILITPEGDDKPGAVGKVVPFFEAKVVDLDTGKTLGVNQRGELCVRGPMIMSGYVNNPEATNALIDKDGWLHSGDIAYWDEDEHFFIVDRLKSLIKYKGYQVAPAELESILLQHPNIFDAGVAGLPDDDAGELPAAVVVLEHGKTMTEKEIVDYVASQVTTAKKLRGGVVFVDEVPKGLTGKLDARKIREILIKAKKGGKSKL
#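 Firefly luciferase (PKLight detection mix) with 10 uM ATP in pH 7.2 imidazole buffer (KCl, MgCl2, Tween 20, BSA). Compounds tested across a concentration series (qHTS). Luminescence read after 8 min at ambient temperature.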
# Active calls of the source: *; ? = inconclusive; nt = not tested or not shown; [ ] = dose if it differs, or a comment. In the library only some 2.5% were active in any assay of this set; here they are far more common. The call rests on the fitted dose curve; in most records, active means well fitted curve in the direction sought with a large enough effect; inconclusive means small, poorly fitted or top-dose-only effect, or another doubt; inactive means no such curve, though single readings can be large; an effect the other way counts as inactive or inconclusive. Unless noted, on the % scale 0 is the no-effect control and ±100 the full control effect; potency means the concentration at half of the fitted maximal effect.
SMILES,p53ts 39C tox,p53ts 32C tox,FLuc inh
O=C(Nc1cccc(O)c1)c1ccc(Br)cc1,?,?,-26.5%
O=c1cc(CSc2n[nH]c(-c3ccccc3)n2)[nH]c2ccccc12,8.5%,5.4%,nt
c1ccc2c(c1)-c1nc3ccccc3cc1[C@H]2N1CCOCC1,2.5%[9.22 µM],-2.2%[9.22 µM],-0.4%[11.4 µM]
Cn1cccc1C(=O)OCC(=O)c1cc2ccccc2o1,-1.6%,-0.7%,25.1µM*
Nc1nc(SCC(=O)NCCCO)nc2sc3c(c12)CCC3,-1.9%,5.6%,nt
Cc1cc(C(=O)CN2C(=O)C3CC=CCC3C2=O)c(C)n1-c1ccccc1 (stereo not drawn),12.6µM*,10µM*,3.98µM*
CC(C)Cn1nc(NC(=O)c2cccc(Cl)c2)c2cc3ccccc3nc21,12.6µM*,-24.1%,nt
CCN(c1cccc(C)c1)C(CNS(=O)(=O)c1ccccc1)c1ccccc1 (stereo not drawn),12.6µM*,17.4%,nt
CN(C)/C=N/c1sc2c(c1C#N)CCC2,-5.3%,1.1%,-4.0%
CCOC(=O)c1sc(NC(=O)c2ccc(Br)o2)cc1C,?,?,5.01µM*
CCOC(=O)C1=C(CS(=O)(=O)c2ccc(OC)c(Cl)c2)NC(=O)NC1c1cccc(OC)c1 (stereo not drawn),-1.1%,9.3%,nt
O=C(Cn1c(=O)n(Cc2ccccc2)c(=O)c2sc3ccccc3c21)Nc1ccccc1,12.6µM*,?,nt
CCOc1ccc(CNC(=O)c2cc3c(=O)oc4ccc(C)cc4c3s2)cc1,-12.4%,8.1%,nt
Cc1cc(C(=O)CN2C(=O)NC3(CCCc4ccccc43)C2=O)c(C)n1Cc1cccs1 (stereo not drawn),-5.6%,-7.3%,12.6µM*
Cc1ccc(C(=O)CC2(O)C(=O)N(CCc3ccccc3)c3ccc(Br)cc32)o1 (stereo not drawn),3.8%,3.7%,0.3%
Cc1cccc(N(C)C(CNS(=O)(=O)c2ccccc2)c2ccccc2)c1 (stereo not drawn),31.6µM*,23.3%,nt
Cn1c(=O)cc(N2CCc3ccccc32)[nH]c1=O,-3.6%,-9.3%,-16.2%
COc1ccc(OC)c(NC(=O)c2cc3c(s2)-c2ccccc2SC3)c1,-11.4%,3.9%,nt
Cc1cc(N2CCC(C)CC2)n2nc(C)c(-c3ccccc3)c2n1,16.1%,5.9%,2.3%
Cc1nnc(SCCn2c(N3CCCC(C)C3)nc3c2c(=O)n(C)c(=O)n3C)s1 (stereo not drawn),6.31µM*,5.01µM*,2.4%
COc1ccc(C(=O)CN2C(=O)NC3(CCCc4ccccc43)C2=O)cc1OC (stereo not drawn),13.4%,-0.1%,1.0%
Clc1ccc(-c2nnc(-c3ccc(Br)o3)o2)c(Cl)c1,-28.8%,-20.1%,-26.6%
O=C(CCc1ccccc1)Nc1ccc(NC(=O)c2ccco2)cc1,-8.2%,3.4%,-4.7%
CCOc1ccc(S(=O)(=O)Nc2cccc(-c3ccc(N4CCC(C)CC4)nn3)c2)cc1,10µM*,10µM*,nt
Cc1noc(C)c1-c1nc(NCc2cccs2)c2ccccc2n1,-19.6%,-8.0%,-2.7%[2.29 µM]
SMILES,p53ts 39C tox,p53ts 32C tox,FLuc inh
O=C(Cn1c(=O)n(-c2ccccc2)c(=O)c2ccc(C(=O)NCc3ccc4c(c3)OCO4)cc21)Nc1ccc(F)c(Cl)c1,0.6%,18.2%,nt
Cc1ccc2cc3cc(C(=O)N(C)c4ccccc4C)oc3nc2c1,10µM*,?,nt
C[C@@]12C[C@H](O)[C@@H]3[C@H](CCC4=CC(=O)CC[C@]43C)[C@H]1CC[C@@H]2c1csc(-c2ccccc2)n1,-7.8%[9.22 µM],4.9%[9.22 µM],4.8%[11.4 µM]
CCOC(=O)N1CCc2c(sc(NCc3cccc(F)c3)c2C(=O)Nc2ccc(OCC)cc2)C1,12.1%,15.6%,nt
O=C(OCC(=O)N1CCc2ccccc21)c1cccnc1,5.2%,-5.7%,-5.9%
O=C(Nc1ccc2oc(-c3ccc4ccccc4c3)nc2c1)c1cc(Br)ccc1Cl,?,-24.1%,nt
c1ccc(SCc2nc(-c3ccccn3)no2)cc1,-5.9%,-12.4%,-5.9%
CC1=C2C(=COC(C)C2C)C(=O)C(C(=O)O)=C1O (stereo not drawn),-0.4%,-0.5%,nt
O=C1[C@@H]2[C@@H]3C=C[C@H]([C@@H]2C(=O)N1CN1CCSCC1)[C@@H]1[C@@H]2C(=O)N(CN4CCSCC4)C(=O)[C@@H]2[C@H]31,8.9%[9.22 µM],2.6%[9.22 µM],2.3%[11.4 µM]
O=C(c1ccc(Cl)cc1)N(Cc1ccco1)Cc1ccco1,-21.7%,8.0%,nt
CC(=O)OCC1OC(C#CCC2CCCCC2)C=CC1OC(C)=O (stereo not drawn),-8.3%[9.22 µM],2.4%[9.22 µM],nt
CS(=O)(=O)c1ncc(Cl)c(C(=O)N(Cc2ccc(Cl)cc2)Cc2ccco2)n1,3.16µM*,28.2µM*,nt
O=C(Nc1ccc2c(c1)OCO2)c1c(F)c(F)c(F)c(F)c1F,-7.0%,-27.2%,0.9%
CC1CCN(c2nc(-c3ccncc3)nc3ccccc23)CC1,37.3%,6.0%,-0.9%
CCCn1c(-c2ccc(F)cc2)nc2c(N3CCN(CCC(=O)OCC)CC3)nc(C)nc21,-0.7%,-2.5%,nt
C[C@H]1[C@H](O)[C@@H](C)C=CC=CC=CC=CC=CC=CC=C[C@H](O[C@@H]2O[C@@H](C)[C@H](O)[C@@H](N)[C@@H]2O)C[C@@H]2O[C@](O)(C[C@@H](O)C[C@@H](O)[C@@H](O)CC[C@@H](O)C[C@@H](O)CC(=O)O[C@H]1C)C[C@H](O)[C@H]2C(=O)O,12.9%[9.22 µM],-5.1%[9.22 µM],-1.3%[11.4 µM]
NC(=O)CCCCC(N)=O,-3.1%,-11.6%[1.84 µM],nt
Cc1ccc2nc(-c3cccc(N)c3)[nH]c2c1,11.2µM*,14.1µM*,nt
CCOC(=O)c1noc2ncnc(N3CCC(C)CC3)c12,-16.7%,-1.4%,nt
Cc1ccc(NC(=O)Cn2cc(C(=O)C3CC3)c3ccccc32)cc1,9.1%,1.9%,nt
CC1CCc2nc3ncn(Cc4ccccc4F)c(=O)c3cc2C1 (stereo not drawn),-27.7%,-9.4%,nt
COc1ccc2[nH]cc(CCNc3ncncc3-c3ccoc3)c2c1,8.4%,9.6%,0.1%[2.29 µM]
CCCn1c(C)cc(C(=O)CN2C(=O)c3ccccc3C2=O)c1C,-23.8%,-20.1%,15.8µM*
Cc1cc(N2CCCCC2)n2ncc(-c3ccc(Cl)cc3)c2n1,-3.2%,-4.5%,12.6µM*
COc1ccc(C/C(O)=C(\C#N)c2nc3ccccc3s2)cc1,12.6µM*,?,3.5%
SMILES,p53ts 39C tox,p53ts 32C tox,FLuc inh
CN1CCN(c2ncnc3ccc(-c4cccc(NS(C)(=O)=O)c4)cc23)CC1,-8.2%,-7.8%,-1.6%[2.29 µM]
Cc1cc(N2CCN(C)CC2)nc2ccc(NC(=O)Nc3cccc(Cl)c3)cc12,25.1µM*,?,nt
Cc1ccc(OCC(=O)N(Cc2ccc(Cl)cc2)Cc2ccco2)cc1C,-4.8%,5.9%,nt
CCNc1ncc2nc(-c3cc(F)cc(F)c3)c(=O)n(C)c2n1,-4.4%,-6.5%,0.4%[11.4 µM]
Cc1ccc(C(C(=O)NC2CCCCC2)N(C)Cc2ccccc2)cc1 (stereo not drawn),-23.8%,-1.5%,nt
c1cc2c(cc1Nc1nc(-c3ccc4c(c3)OCO4)cs1)OCCO2,-16.7%,-18.6%,12.6µM*
Cc1cc(C(=O)Nc2ccc3c(c2)OCCO3)co1,15.8µM*,10µM*,nt
COc1ccccc1OCc1nc2ccccc2[nH]1,-27.0%,-28.2%,?
COc1ccc2[nH]cc(CCNc3ccnc(-c4ccccc4Cl)n3)c2c1,-11.1%,-26.5%,0.1%[2.29 µM]
CCCC(=O)Nc1cccc(NC(=O)c2ccc3c(c2)OCCO3)c1,?,?,15.8µM*
COc1ccc(-n2c(=O)c(-c3ccc(Cl)cc3)nc3cnc(N(C)C)nc32)cc1,2.1%,-6.7%,-1.0%[11.4 µM]
CCOc1ccc(C(=O)Nc2ccc3c(c2)OCCO3)cc1OC,0.8%,3.3%,2.5%
O=C(Nc1ccc2c(c1)oc1ccccc12)N1CCOCC1,?,?,20µM*
O=C(c1ccccc1)c1cc(-c2ccccc2)on1,nt,nt,1.58µM*
CC(=O)NC(C)C(=O)OCC(=O)Nc1ccc(Br)cc1 (stereo not drawn),0.4%,11.4%,-1.8%
